# Compound activity deposited in PubChem by National Center for Advancing Translational Sciences (NCATS).
# ELG1 repair inh: inhibitors of ELG1-dependent DNA repair in HEK293T cells; HEK293T ELG1-luciferase reporter, luminescence, 16 h; DNA damage induced by 5-fluorouridine; AID 504467; Potency, µM (titrated, usually from 46.1 µM), inactives show at the top dose activity change, negative = inhibition, actives largely listed as inhibitors; hit rate 2.3% among 330,000; note: % is set by controls: 0 for no effect and ±100 for the full control effect; nearly all actives have a fitted effect of over 55% in size
#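 Reporter activity after DNA damage by 5-fluorouridine is monitored. Compound-treated cells incubate 16 hr at 37 °C, then ONE-Glo is added for 30 min before luminescence reading.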
# KB-3-1 tox: kills parental KB-3-1 adenocarcinoma cells; KB-3-1 viability, CellTiter-Glo ATP luminescence, 72 h; Potency, µM (series often up to 46.1 µM), usual class: cytotoxic; hit rate 1.4% among 400,000; note: % is set by controls: 0 for no effect and ±100 for the full control effect; nearly all actives have a fitted effect of over 60% in size
#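 KB-3-1 parental drug-naive adenocarcinoma cells in DMEM/10% FBS, incubated 72 h at 37 C with pin-transferred compounds across a concentration series. Viability by CellTiter-Glo luminescence; concentration-response curves fitted after normalization.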
# SW480 rereplic: DNA re-replication induction in SW480 cells; SW480 DNA re-replication, Hoechst DNA content imaging, 48 h; Potency, µM (doses to about 46.1 µM), for inactives: at the highest dose re-replication activation, hits mostly activators; hit rate 1.8% among 340,000; AID 624297; note: % of control where 0% means no effect; nearly all actives have a fitted effect of over 55% in size
#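 DNA re-replication was detected as more nuclei of elevated Hoechst intensity after 48 hr exposure to compound (23 nL pinned per well of 250 cells).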
# KB-V1 cytotox: kills drug-selected multidrug resistant KB-V1 cells. KB-V1 MDR cells viability, CellTiter-Glo, 72 h. Potency, µM (titrated, usually from 46.1 µM), most hits filed as cytotoxic. hit rate 3.4% among 400,000. AID 1347076; note: % is set by controls: 0 for no effect and ±100 for the full control effect; nearly all actives have a fitted effect of over 60% in size
#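 In this primary screen, KB-V1 cells overexpressing P-gp are incubated with library compounds (lowest to highest concentration) for 72 h at 37 degrees C before a luminescent ATP viability read.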
# MCF10A rereplic: inducers of DNA re-replication in MCF 10A breast cells; MCF 10A DNA re-replication, Hoechst nuclear intensity, 48 h; hit rate 2.9% among 350,000; Potency, µM (series often up to 46.1 µM), without a hit: at the highest dose activity, positive = re-replication, actives largely listed as activators; AID 624296; note: % of control where 0% means no effect; nearly all actives have a fitted effect of over 50% in size
# The depositor's hits bear a star; i = inactive; ? = inconclusive; . = no result shown; [ ] = dose if it differs, or a comment. A selection: hits, their analogues and other compounds. The true share with any hit is near 8.1%. Calls come from the whole dose curve; as a rule, active = well fitted curve in the direction sought with a large enough effect; inconclusive = small, poorly fitted or top-dose-only effect, or another doubt; inactive = no such curve, though single readings can be large; an effect the other way counts as inactive or inconclusive. Potency is the fitted concentration of half-maximal effect.
SMILES,ELG1 repair inh,KB-3-1 tox,SW480 rereplic,KB-V1 cytotox,MCF10A rereplic
CN(Cc1cccs1)c1ncnc2ccc(-c3ccc4cnn(C)c4c3)cc12,.,?,.,i,.
CCOc1ccc(N2CC(C(=O)Nc3ccccc3C(=O)NC3CC3)CC2=O)cc1 (stereo not given),3%,i,2%,i,0%
CCCCCCCCN1C(=O)[C@H](CC(=O)NCCCOCCCC)C[C@@]2(C(=O)OC)CCCCC=C12,.,?,.,13µM*,.
Cc1cccc(C)c1NC(=O)C1(C)CCC(=O)N1C1CC1 (stereo not given),.,i,.,?,.
O=S(=O)(NCc1ccccc1)c1ccc(Cl)cc1,?,i,-1%,i,5%
Cc1ccc(OCC(=O)c2cc(C)n(CC(F)(F)F)c2C)c([N+](=O)[O-])n1,-1%,?,?,?,?
CC1Cc2ccccc2C[N+]1(C)CC(=O)c1cccc([N+](=O)[O-])c1 (stereo not given),.,i,.,i,.
c1ccc(-c2nc(N3CCOCC3)cc(N3CCOCC3)n2)cc1,15µM*,i,-1%,i,5%
COc1cccc(CN2CCCN(S(=O)(=O)c3ccc(Br)cc3)CC2)c1,-8%,i,?,?,?
COc1ccc(-n2cc(CNC3CCN(C)CC3)c(-c3cccc(F)c3)n2)cc1,0%,?,-2%[1.84 µM],i,21µM*
O=C(c1ccco1)N1CCCC(c2nc(-c3ccc(S(=O)(=O)NCc4ccccc4)cc3)no2)C1 (stereo not given),21µM*,i,10%,i,18µM*
Cc1ccc(OCC(=O)Nc2ccc(O)c(-c3nc4ccccc4o3)c2)cc1,-12%,?,-6%,?,16µM*
Cc1ccc(SCC(=O)Nc2cccc(NC(=O)c3ccco3)c2)cc1,2%,i,-8%,16µM*,?
CC1CCN(c2ccccc2NC(=O)c2ccc(N3CCOCC3)c([N+](=O)[O-])c2)CC1,30%,i,-6%,i,16µM*
O=C(NCc1cccs1)c1cccc2c(-c3cccnc3)coc12,.,i,.,?,.
COc1ccc(-n2c(C)cc(C(=O)COc3ccc(C)nc3[N+](=O)[O-])c2C)cc1,18%,?,?,?,21µM*
c1cnc2ccc3ncccc3c2c1,?,i,-1%,i,1%
Brc1ccc(-c2nn3c(-c4ccccn4)nnc3s2)o1,-10%,?,-8%,18µM*,3%
COc1ccc(C(=O)C2CCN(C(=O)c3ccco3)CC2)cc1,-12%,i,1%,23µM*,3%
COc1ccc(-c2n[nH]c(C)c2-c2cnn(-c3ccccc3)c2)c(O)c1,-16%,i,?,?,21µM*
Cc1c(CN2CCc3c([nH]c4ccccc34)C2CC(C)C)cnn1C (stereo not given),2%,i,?,?,5%
O=C(CCn1c(=O)sc2ccccc21)Nc1nccs1,?,i,-10%,i,6%
O=C(N/N=C/c1ccccn1)c1ccc(NC(=O)c2cccc([N+](=O)[O-])c2)cc1,16µM*,?,-3%,i,?
COC(=O)c1ccc(-n2c(C)cc(C(=O)CSc3cccc[n+]3[O-])c2C)cc1,-1%,i,-4%,?,1.3µM*
CCOc1ccc(NC(=O)NCCN2CCN(c3cc(Cl)ccc3C)CC2)cc1,.,i,.,i,.
SMILES,ELG1 repair inh,KB-3-1 tox,SW480 rereplic,KB-V1 cytotox,MCF10A rereplic
Cc1ccc(CCNC(=O)c2c(C)oc3ncn(CC(C)C)c(=O)c23)cc1,.,i,.,?,.
COc1ccc(-c2nc3cnccn3c2NCc2ccccc2)cc1SC1CCCCC1,?,i,?,i,12µM*
O=C(Nc1ccccc1N1CCCCC1)c1ccc(-c2cccc(Cl)c2)o1,0%,i,1%,i,16µM*
CCOC(=O)c1sc2nc(N3CCOCC3)c3c(c2c1N)CCC3,?,i,-2%,i,9%
CCc1c(C)sc(NC(=O)c2cc(-c3cc(OC)ccc3OC)on2)c1C#N,-3%,i,-1%,?,2.6µM*
COc1ccc(C(=O)NCCOC(C)C)cc1OC1CCN(C(C)=O)CC1,9%,i,2%,i,-6%
CN(c1cccc(NC(=O)c2ccccc2N(Cc2ccccc2)S(C)(=O)=O)c1)S(C)(=O)=O,-11%,i,1%,i,-4%
CCCS(=O)(=O)NC(=O)C1(C)CCN(C(=O)c2oc3ccccc3c2C)C1 (stereo not given),.,i,.,i,.
Cc1c(Cl)cccc1NS(=O)(=O)c1cc2c(cc1Cl)CCC(=O)N2,.,i,.,i,.
CN(C)c1ccc(C=Cc2nccc3ccccc23)cc1,.,9.2µM*,.,i,.
CCN1C[C@@H]2[C@@H]3C(=O)N(Cc4ccccc4)C(=O)[C@@H]3[C@](C)(C1=O)N2C(=O)c1ccc(Cl)c(Cl)c1,.,i,-2%,i,14%
Cc1ccccc1NC(=O)CSc1nc(COc2ccccc2)nc2ccccc12,26µM*,i,28%,?,-8%
CCN1C(=O)C(=O)N(CC(=O)c2cc(C)n(C3CC3)c2C)C1=O,?,i,0%,i,4%
CNC(=O)c1c(NC(=O)c2ccc(S(=O)(=O)N3CCCc4ccccc43)cc2)sc2c1CCN(C)C2,?,i,?,i,21µM*
CC(=O)c1ccc(OCC(=O)OCC(=O)c2ccc(S(=O)(=O)N3CCCCC3)cc2)cc1,.,i,.,i,.
Cc1nnc(N2CCOCC2)c2nn(-c3ccccc3)c(C)c12,-22%,i,-3%,?,-4%
CCCCCc1ccc(-c2nnc(N)s2)cc1,?,i,-9%,?,?
COc1cc2cc(-c3ccc(O)cc3O)nc(C)c2cc1OC,-10%,?,12%,6.5µM*,?
CCOc1ccccc1CNC(=O)c1ccc(Sc2ccc(Cl)cc2)c(NC(C)=O)c1,?,i,?,18µM*,20%
COc1cc(OC)c(NC(=O)c2nn(-c3ccc(C)cc3)c(=O)c3c2c2ccccc2n3C)cc1Cl,.,i,.,i,.
O=C(Nc1nc(-c2ccccc2)cs1)c1ccc(N2CCOCC2)c([N+](=O)[O-])c1,3.7µM*,?,3%,1.8µM*,?
Clc1ccc(Nc2ccc(NCc3ccccc3)nn2)cc1,?,i,16µM*,16µM*,?
CS(=O)(=O)c1ccc(CNC(=O)C2(C(F)(F)F)CC(CCCO)CCCO2)cc1 (stereo not given),.,5.8µM*,0%[9.22 µM],?,-49%
Cc1cc(Cl)c(S(=O)(=O)N2CCN(c3ccccn3)CC2)cc1OCC(=O)NC1CCCCC1,21µM*,?,5%,i,17%
